Measurements from PubChem BioAssay (NCATS).
Records with an inconclusive call do not appear. Unmarked numbers belong to inactive results. Active and inactive are the calls of the source. Calls follow the shape of the dose curve; as a rule, active = well fitted cell-killing curve with a large enough effect; inconclusive = small, poorly fitted or top-dose-only effect, or effect the other way; inactive = no such curve, though single readings can be large or run the other way.

Experiment: Quantitative High-Throughput drug screen in 47 multiple myeloma cell lines against the NCATS MIPE library collection: AMO1_DSMZ cell viability assay (AID 1918927; also: nearly all actives have a fitted effect of over 30% in size)
Settings: AMO1 myeloma cells viability, CellTiter-Glo ATP luminescence, 48 h; series mostly up to 45.8 µM; viability, % of DMSO: at the top concentration
Summary of the method: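 Myeloma cells (500 per well) were exposed to MIPE 4.0 compounds by pin transfer and incubated 48 hours at 37C, 5% CO2. Viability was read as ATP by CellTiter-Glo luminescence, normalised to DMSO (100%) and media-only (0%) wells.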
Potency is read from the fitted curve at half-maximal effect.

**Q.** With `Cc1cc(CS(=O)(=O)c2ccccc2)cc(OCc2ccc(CN3CCC[C@H]3CO)cc2)c1` as the compound, how does the Potency read?
**A.** 14.8 µM (active)

**Q.** Which “viability, % of DMSO” value does the source give for `COc1cc(C=CC(=O)O)ccc1O` here?
**A.** 101%

**Q.** With `Cc1cccc(Nc2nc(N[C@@H]3CCCC[C@H]3N)ncc2C(N)=O)c1` as the compound, how does the Potency read?
**A.** 20.9 µM (active)

**Q.** With `CC(C)(F)C[C@H](N[C@@H](c1ccc(-c2ccc(S(C)(=O)=O)cc2)cc1)C(F)(F)F)C(=O)NC1(C#N)CC1` as the compound, how does the “viability, % of DMSO” value read?
**A.** 119%

**Q.** With `C=C1[C@H](n2cnc3c(=O)[nH]c(N)nc32)C[C@H](O)[C@H]1CO` as the compound, how does the Potency read?
**A.** 18.7 µM (active)

**Q.** With `FC(F)(F)c1ccc(C=Cc2nc(COc3ccc(CCCCn4ccnn4)cc3)co2)cc1` as the compound, how does the Potency read?
**A.** 0.0105 µM (active)

**Q.** Which “viability, % of DMSO” value does the source give for `CC[C@H](C)n1cc(C)c2c(C(=O)NCc3c(C)cc(C)[nH]c3=O)cc(-c3ccc(N4CCNCC4)nc3)cc21` here?
**A.** 115%

**Q.** With `O=C1Nc2ccc(I)cc2C1=Cc1cc(Br)c(O)c(Br)c1` as the compound, how does the Potency read?
**A.** 16.6 µM (active)

**Q.** With `Cc1nc(NC(=O)N2CCC[C@@H]2C(N)=O)sc1-c1csc(C(C)(C)C)n1` as the compound, how does the Potency read?
**A.** 5.26 µM (active)

**Q.** For `CCOC(=O)[C@H]1O[C@H]1C(=O)N[C@@H](CC(C)C)C(=O)NCCC(C)C`, which “viability, % of DMSO” value is on record?
**A.** 99%

**Q.** For `OC(c1cc(C(F)(F)F)nc2c(C(F)(F)F)cccc12)C1CCCCN1` (configuration not stated), which Potency is on record?
**A.** 18.7 µM (active)

**Q.** Which Potency does the source give for `CC(=O)N1CCN(c2ccc(OCc3nn(C)c(C)c3-c3cccc4c(CCCOc5cc(C)c(Cl)c(C)c5)c(C(=O)O)n(Cc5cccnc5)c34)cc2)CC1` here?
**A.** 6.62 µM (active)

**Q.** Which “viability, % of DMSO” value does the source give for `CN1CC(=O)NC1=NC(=O)Nc1cccc(Cl)c1` here?
**A.** 121%

**Q.** For `CCC(=O)NCC[C@@H]1CCc2ccc3c(c21)CCO3`, which “viability, % of DMSO” value is on record?
**A.** 117%

**Q.** Which Potency does the source give for `CC1=C(CC(=O)O)c2cc(F)ccc2C1=Cc1ccc(S(C)=O)cc1` (configuration not stated) here?
**A.** 4.18 µM (active)

**Q.** For `Oc1cc(O)cc(C=Cc2ccc(O)c(O)c2)c1`, which Potency is on record?
**A.** 11.8 µM (active)

**Q.** For `CC(C)n1c(C=C[C@H](O)C[C@H](O)CC(=O)O)c(-c2ccc(F)cc2)c2ccccc21`, which Potency is on record?
**A.** 16.6 µM (active)

**Q.** For `CCC[C@@H](NC(=O)[C@@H]1[C@H]2CCC[C@@H]2CN1C(=O)[C@@H](NC(=O)[C@@H](NC(=O)c1cnccn1)C1CCCCC1)C(C)(C)C)C(=O)C(=O)NC1CC1`, which Potency is on record?
**A.** 18.7 µM (active)

**Q.** Which Potency does the source give for `O=C(NC[C@H](O)CO)c1ccncc1Nc1ccc(I)cc1F` here?
**A.** 5.26 µM (active)

**Q.** Which Potency does the source give for `Cc1ccc(NC(=O)Nc2cc(C(F)(F)F)ccc2F)cc1Nc1ccc2c(c1)NC(=O)C2=Cc1ccc[nH]1` here?
**A.** 4.18 µM (active)

**Q.** For `CN1[C@H]2CC[C@H]1CC(OC(=O)c1c[nH]c3ccccc13)C2` (some centres not stated), which “viability, % of DMSO” value is on record?
**A.** 106%

**Q.** For `CO[C@H]1C=CO[C@@]2(C)Oc3c(C)c(O)c4c(O)c(c(C=NN5CCN(C)CC5)c(O)c4c3C2=O)NC(=O)C(C)=CC=C[C@H](C)[C@H](O)[C@@H](C)[C@@H](O)[C@@H](C)[C@H](OC(C)=O)[C@H]1C`, which Potency is on record?
**A.** 5.98 µM (active)

**Q.** Which “viability, % of DMSO” value does the source give for `Cc1c(-c2cccc3c(CCCOc4cccc5ccccc45)c(C(=O)O)n(Cc4cccnc4)c23)c(COc2ccc(N3CCN([S+](=O)([O-])N(C)C)CC3)cc2)nn1C` here?
**A.** 92.5%

**Q.** With `COc1ccnc(CS(=O)c2nc3ccc(OC(F)F)cc3[nH]2)c1OC` (configuration not stated) as the compound, how does the “viability, % of DMSO” value read?
**A.** 92.9%

**Q.** Which “viability, % of DMSO” value does the source give for `C[C@@H]1CC=CC=CC=CC=C[C@@H](O[C@@H]2O[C@H](C)[C@@H](O)[C@H](N)[C@H]2O)C[C@@H]2O[C@](O)(C[C@@H](O)C[C@@H]3O[C@@H]3C=CC(=O)O1)C[C@H](O)[C@@H]2C(=O)O` here?
**A.** 123%

**Q.** With `CC(C)c1c(C(=O)Nc2ccccc2)c(-c2ccccc2)c(-c2ccc(F)cc2)n1CC[C@H](O)C[C@@H](O)CC(=O)O` as the compound, how does the “viability, % of DMSO” value read?
**A.** 102%

**Q.** With `O=C(O)Cc1cccc(OCCCN(Cc2cccc(C(F)(F)F)c2Cl)CC(c2ccccc2)c2ccccc2)c1` as the compound, how does the “viability, % of DMSO” value read?
**A.** 127%

**Q.** Which “viability, % of DMSO” value does the source give for `NC[C@H]1O[C@H](O[C@@H]2[C@@H](O)[C@@H](O[C@H]3O[C@H](CO)[C@@H](O)[C@H](N)[C@@H]3O)[C@H](N)C[C@@H]2N)[C@H](O)[C@@H](O)[C@H]1O` here?
**A.** 98.1%

**Q.** With `N#Cc1c(N(CC(=O)O)CC(=O)O)sc(C(=O)O)c1CC(=O)O` as the compound, how does the Potency read?
**A.** 8.33 µM (active)

**Q.** Which Potency does the source give for `NCc1c[nH]c(=S)n1[C@H]1CCc2c(F)cc(F)cc2C1` here?
**A.** 20.9 µM (active)

Experiment: Quantitative High-Throughput drug screen in 47 multiple myeloma cell lines against the NCATS MIPE library collection: ARP1_JJKsccF8 cell viability assay (AID 1918928; also: nearly all actives have a fitted effect of over 40% in size)
Settings: ARP1 myeloma cells viability, CellTiter-Glo ATP, 48 h; series mostly up to 45.8 µM; viability: at the top concentration
Summary of the method: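 Viability screen: myeloma cells (500/well) incubated 48 h at 37 °C, humidified 5% CO2, with pinned library compounds; CellTiter-Glo added, luminescence read; DMSO wells set 100%, medium-only wells 0%.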

**Q.** With `Cc1cccc(Nc2nc(N[C@@H]3CCCC[C@H]3N)ncc2C(N)=O)c1` as the compound, how does the Potency read?
**A.** 16.6 µM (active)

**Q.** For `CC(C)(F)C[C@H](N[C@@H](c1ccc(-c2ccc(S(C)(=O)=O)cc2)cc1)C(F)(F)F)C(=O)NC1(C#N)CC1`, which “viability” value is on record?
**A.** 91.6%

**Q.** Which Potency does the source give for `Cc1nc(NC(=O)N2CCC[C@@H]2C(N)=O)sc1-c1csc(C(C)(C)C)n1` here?
**A.** 6.62 µM (active)

**Q.** Which Potency does the source give for `CN1CC(=O)NC1=NC(=O)Nc1cccc(Cl)c1` here?
**A.** 20.9 µM (active)

**Q.** For `COc1cc2c(cc1OC)CC(=O)N(CCCN(C)C[C@H]1Cc3cc(OC)c(OC)cc31)CC2`, which “viability” value is on record?
**A.** 93.7%

**Q.** Which Potency does the source give for `CSc1cccc(Nc2ncc3cc(-c4c(Cl)cccc4Cl)c(=O)n(C)c3n2)c1` here?
**A.** 1.87 µM (active)

**Q.** Which Potency does the source give for `O=C(NC[C@H](O)CO)c1ccncc1Nc1ccc(I)cc1F` here?
**A.** 2.96 µM (active)

**Q.** With `CCC(=C(CC)c1ccc(O)cc1)c1ccc(O)cc1` as the compound, how does the Potency read?
**A.** 18.7 µM (active)

**Q.** Which “viability” value does the source give for `COc1ccnc(CS(=O)c2nc3ccc(OC(F)F)cc3[nH]2)c1OC` (configuration not stated) here?
**A.** 109%

**Q.** Which Potency does the source give for `C[C@@H]1CC=CC=CC=CC=C[C@@H](O[C@@H]2O[C@H](C)[C@@H](O)[C@H](N)[C@H]2O)C[C@@H]2O[C@](O)(C[C@@H](O)C[C@@H]3O[C@@H]3C=CC(=O)O1)C[C@H](O)[C@@H]2C(=O)O` here?
**A.** 4.18 µM (active)

**Q.** Which Potency does the source give for `CC(C)c1c(C(=O)Nc2ccccc2)c(-c2ccccc2)c(-c2ccc(F)cc2)n1CC[C@H](O)C[C@@H](O)CC(=O)O` here?
**A.** 18.7 µM (active)

**Q.** With `NCc1c[nH]c(=S)n1[C@H]1CCc2c(F)cc(F)cc2C1` as the compound, how does the Potency read?
**A.** 18.7 µM (active)
